“And” between values parts separate entries of the source, which are not always exact repeats. Identical values can stand only once. For part of these data: Measured potencies and affinities stand elsewhere. The source made the active and inactive calls.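 Rule for the calls, unless noted: active = thallium flux through the channel raised or lowered by more than 3 SD from vehicle-only wells, actives on both sides; inactive = the rest.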

The results in this text go back to PubChem BioAssay.

Test [1] is described as follows: blockers of polyQ-driven CASP3 activation – cell-based (AID 1583). As to conditions: polyglutamine-induced caspase-3 activation, cell assay; stronger effect = higher value;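 tested at 10 µM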.
Test [2] can be described thus: yeast 75Q aggregation reduction – 75Q-TubU reporter (AID 1593). As to conditions: Yeast 75Q polyglutamine aggregation reporter.
The nature of test [3]: restoration of touch response, mutant HTT neurons – whole organism, C. elegans mechanosensory neurons, N-terminal huntingtin (AID 1599). As to conditions: C. elegans polyQ-huntingtin mechanosensory neurons, stronger effect = higher value.
A short description of test [4]: blockers of cytochrome c efflux from mitochondria – biochemical, purified mitochondria (AID 1603).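 Note: mouse liver mitochondria challenged with calcium chloride; signal normalized to the plate average as 100%.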 The conditions noted are these: stronger effect = lower value.
Test [5] in a line: polyglutamine aggregate formation blockers (AID 1604). As to conditions: polyglutamine-induced protein aggregation inhibition assay; stronger effect = higher value; tested at 2.5 µM.
A short description of test [6]: glutamate transport activators, MN-1 cells, MN-1 cell line (AID 1612).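 Note: tested at 1 µM final; 0% = mean of DMSO vehicle wells on each plate; positive means more glutamate uptake than control and negative means less.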 The conditions noted are these: MN-1 motor neuron cells, stronger effect = higher value.
Test [7] can be described thus: 75Q-TubH aggregate inhibition, S. cerevisiae, yeast (AID 1616). The conditions noted are these: S. cerevisiae 75Q-TubH polyglutamine aggregation suppression; stronger effect = higher value.
The subject of test [8] is Hepatitis C virus NS3 helicase. The experiment in a line: blockers of NS3h binding to DNA – biochemical, fluorescence polarization, NIH Clinical Collection, primary screen (AID 743270; call rule not given here). The conditions noted are these: NS3 helicase binding to Cy5-dT15 DNA, stronger effect = higher value, concentration not given here.
The target of test [9] is Single-stranded DNA-binding protein (Escherichia coli (strain K12)) (UniProt P0AGE0). Kind of test: SSB-ssDNA binding inhibitors – biochemical, fluorescence polarization, NIH Clinical Collection, counter-screen for HCV NS3 helicase inhibitor project (AID 743271; in the data active = inhibition above about 28%). As to conditions: E. coli SSB-DNA binding, stronger effect = higher value, concentration not given here.
Test [10] can be described thus: compounds distorting NS3 helicase fluorescence signal – biochemical, NIH Clinical Collection, artefact control for HCV NS3 helicase inhibitor project (AID 743272; call rule not given here;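 note: HCV NS3 helicase with a Cy5 labelled single stranded DNA probe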). The conditions noted are these: fluorescence interference counterscreen, HCV NS3 helicase assay; stronger effect = lower value.
Test [11] deals with F380Y. Kind of test: BK channel mutant inhibitors and activators – cell-based, U2OS BacMam, thallium flux, beta subunits, selectivity assay, profiling panel (AID 1259406).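 Note: initial slope of Thallos dye fluorescence rise after thallium is added; log ratio against the mean of 0.3% DMSO vehicle wells on the same plate.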 As to conditions: U2OS BacMam BK variants, at 30 µM.
In test [12] the test system is F380Y/beta2Delta. The test is described as above. The conditions noted are these: U2OS BacMam BK variants, at 30 µM.
For test [13], the target named is Calcium-activated potassium channel subunit alpha-1 (Homo sapiens) + Leucine-rich repeat-containing protein 26 (Homo sapiens) (UniProt Q12791+Q2I0M4). The description is as above. As to conditions: U2OS BacMam BK variants, F380Y/Slo1WT/gamma1, at 30 µM.
Chain of Calcium-activated potassium channel subunit alpha-1 (Homo sapiens) + Leucine-rich repeat-containing protein 26 (Homo sapiens) (Q2I0M4 whole entry, looked up, one chain of several): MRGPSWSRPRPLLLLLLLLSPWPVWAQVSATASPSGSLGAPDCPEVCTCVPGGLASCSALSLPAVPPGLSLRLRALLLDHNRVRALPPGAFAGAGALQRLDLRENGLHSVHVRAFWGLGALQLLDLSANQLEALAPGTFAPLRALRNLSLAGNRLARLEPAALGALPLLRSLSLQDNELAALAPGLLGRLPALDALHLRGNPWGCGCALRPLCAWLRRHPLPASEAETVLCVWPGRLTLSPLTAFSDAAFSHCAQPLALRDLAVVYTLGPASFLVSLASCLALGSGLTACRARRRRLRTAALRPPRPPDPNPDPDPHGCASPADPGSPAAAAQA
In test [14] the test system is R275C. The description is as above. As to conditions: U2OS BacMam BK variants, at 30 µM.
Test [15] concerns R275C/beta1. The test is described as above. As to conditions: U2OS BacMam BK variants, at 30 µM.
Test [16] deals with R275C/beta2Delta. The test is described as above. As to conditions: U2OS BacMam BK variants, at 30 µM.
Test [17] can be described thus: P. berghei load reduction in hepatocytes – cell-based, HepG2, luciferase luminescence, HepG2 viability, primary screen (AID 624349; in the data active = parasite load remaining mostly below about 12%, no sharp cut-off; inactive = mostly above about 10%;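 note: 100% = mean of DMSO negative control wells on the same plate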). The conditions noted are these: P. berghei liver stage in HepG2, luciferase luminescence, concentration not given here; parasite load remaining: stronger effect = lower value; viability: measured here: HepG2 viability without parasites.
Test [18] can be described thus: compounds altering circadian rhythm period length – cell-based, LOPAC library, luminescence reporter (AID 2774; call rule not given here;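 note: values are relative to mean of DMSO wells on each plate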). The conditions noted are these: circadian reporter cells, at 7 µM, actives lie on both sides.
The test system of test [19] is Hepatitis C virus NS3 helicase. The experiment in a line: blockers of NS3h binding to ssDNA – biochemical, fluorescence polarization, LOPAC1280 library, primary screen (AID 687035; in the data active = inhibition above about 37%). As to conditions: Purified HCV NS3 helicase, Cy5-dT15 ssDNA binding fluorescence polarization; stronger effect = higher value; concentration not given here.
A short description of test [20]: growth inhibition, single agents and combos, ICB984, cell-based, cisplatin or BGB combos, synergistic combos for chromothripsis tumors (AID 1671451; call rule not given here;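 note: cells exposed for 96 hours before readout; 0% = vehicle DMSO and 100% = killing by high DMSO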). As to conditions: ICB984 medulloblastoma cells, drug combinations, stronger effect = higher value.

Consider `Cc1cc(NS(=O)(=O)c2ccc(N)cc2)no1`, for which the inhibition in test [1] was 23.4%; in test [8] it was 0.45% (inactive); in test [9], -0.48% (inactive). Also, the score in [2] was 1.35. Besides, the rescue above control in test [3] was -4.83. The cytochrome c release ratio in test [4] worked out at 0.69. In test [5], this molecule registered an inhibition of aggregation of 58.6%. Besides, the glutamate uptake change in [6] turned out to be 12.1%. The aggregation suppression score in test [7] amounted to 1.36. Moreover, the fluorescence ratio in test [10] was 1 (inactive). The log fold change Tl+ flux in [11] is -0.0179 (inactive); in [12] it was 0.0172 (inactive); in [13], -0.00437 (inactive); in test [14], 0.00714 (inactive); in [15], 0.00387 (inactive); in test [16] it was -0.00735 (inactive).

Consider `NC(=O)c1cccnc1`, for which the parasite load remaining in [17] was 64% (inactive) and 68.4% (inactive) and 18% (inactive). The viability in [17] is 200% and 89.4% and 114%. The inhibition in test [8] was 0.66% (inactive); in test [9], -1.97% (inactive). Besides, the fluorescence ratio in test [10] was 1.01 (inactive). The log fold change Tl+ flux was -0.0169 (inactive) in test [11]; -0.015 (inactive) in test [12]; 0.0332 (inactive) in [13]; -0.0297 (inactive) in [14]; 0.0353 (inactive) in [15]; 0.0215 (inactive) in test [16].

In the case of `COc1cc(Cc2cnc(N)nc2N)cc(OC)c1OC`, the inhibition in [1] was -19.7%; in [19], 1% (inactive); in test [8], -3.18% (inactive); in test [9], 0.29% (inactive). The molecule further registered a score in [2] of 1.11. Further, the rescue above control in test [3] amounted to 11.6. For the same molecule, in test [4], the cytochrome c release ratio was determined as 0.82. In addition, in [5], the inhibition of aggregation is 83.3%. The glutamate uptake change in [6] was -5.77%. The molecule also had an aggregation suppression score in test [7] of 1.24. Also, the period change in test [18] is 0.055 h (inactive). In addition, in test [10], the fluorescence ratio is 0.95 (inactive). For the same molecule, the log fold change Tl+ flux in test [11] was 0.00407 (inactive); in test [12], -0.0235 (inactive); in [13] it was -0.00393 (inactive); in [14], 0.00151 (inactive); in test [15] it was -0.051 (inactive); in test [16], -0.0321 (inactive).

Consider `CCn1cc(C(=O)O)c(=O)c2ccc(C)nc21`, for which the inhibition is 1.35% in test [1]; -0.45% (inactive) in test [8]; -2.76% (inactive) in [9]; 7.03% and -21.5% in test [20] (BGB IC20 combo, at 0.005 µM); -26.9% and -29.6% in test [20] (BGB IC40 combo, at 0.005 µM); -0.123% and -9.89% in [20] (BGB IC40 combo, at 0.05 µM). The inhibition in [20] (at 0.5 µM) is -22.6% (inactive) and -21.9% (inactive); in test [20] (cisplatin combo, at 0.05 µM), -0.123% and -9.89%; in test [20] (cisplatin combo, at 0.5 µM) it was -52.2% and -39.7%; in test [20] (cisplatin combo, at 5 µM) it was -11.7% and -29.5%; in [20] (measured here: 5 uM single agent, at 5 µM), -3.29% and -15.7%. In addition, in [2], the score was determined as 0.74. The molecule further yielded a rescue above control in [3] of -12.9. Also, in test [4], the cytochrome c release ratio came out at 0.84. The inhibition of aggregation in [5] was determined as 54.5%. Besides, the glutamate uptake change in test [6] was -15.5%. The same molecule showed an aggregation suppression score in [7] of 0.277. Also, in test [10], the fluorescence ratio was 0.97 (inactive). The log fold change Tl+ flux is 0.0464 (inactive) in [11]; 0.0152 (inactive) in test [12]; 0.0259 (inactive) in test [13]; -0.0165 (inactive) in [14]; 0.0366 (inactive) in test [15]; 0.000751 (inactive) in [16].

In the case of `CC12CCC(CC1)C(C)(C)O2`, the inhibition in [1] was 20.8%. The score in test [2] worked out at 1.26. The molecule further came in with a rescue above control in test [3] of 2.25. The cytochrome c release ratio in test [4] turned out to be 0.96. This molecule also displayed an inhibition of aggregation in test [5] of 71.8%. In addition, the glutamate uptake change in test [6] is -6.04%. This molecule also registered an aggregation suppression score in [7] of 1.21.

As to `CNCCCN1c2ccccc2CCc2ccccc21`, the inhibition in test [1] was -34.3%; in test [19] it was -1% (inactive); in [8] it was -2.27% (inactive); in [9] it was -2% (inactive). The score in [2] was found to be 1.37. The molecule further came in with a rescue above control in test [3] of -15.4. Besides, the cytochrome c release ratio in [4] was found to be 1.05. The molecule also yielded an inhibition of aggregation in test [5] of 7.32%. The glutamate uptake change in test [6] was 12.7%. The molecule also came in with an aggregation suppression score in [7] of 1.18. In addition, in test [18], the period change was -0.04 h (inactive). In [10], the fluorescence ratio was 1.02 (inactive). In addition, the log fold change Tl+ flux is 0.121 (active) in test [11]; 0.152 (active) in [12]; 0.148 (active) in [13]; 0.0168 (inactive) in test [14]; 0.17 (active) in test [15]; 0.152 (active) in test [16].

For the molecule `COc1c2occc2cc2ccc(=O)oc12`, the inhibition is 18.6% in test [1], -3.18% (inactive) in [8] and -5.05% (inactive) in test [9]. Also, the score in [2] came out at 0.85. In test [3], this molecule registered a rescue above control of 6.17. In addition, the cytochrome c release ratio in [4] is 2.13. Besides, the inhibition of aggregation in test [5] is 72.4%. The glutamate uptake change in [6] was -3.48%. The molecule further had an aggregation suppression score in [7] of 0.937. The fluorescence ratio in test [10] was 1.02 (inactive). The log fold change Tl+ flux is -0.0152 (inactive) in [11]; -0.0131 (inactive) in test [12]; 0.011 (inactive) in test [13]; 0.0168 (inactive) in test [14]; -0.00904 (inactive) in test [15]; 0.0233 (inactive) in [16].

For the molecule `O=C1CN(/N=C/c2ccc([N+](=O)[O-])o2)C(=O)N1`, the inhibition in test [1] worked out at 27%. In test [2], this molecule came in with a score of 0.72. The molecule also showed a rescue above control in test [3] of 4.47. Further, the cytochrome c release ratio in test [4] is 0.76. The molecule also came in with an inhibition of aggregation in test [5] of 41.5%. For the same molecule, the glutamate uptake change in [6] was 23.4%. The aggregation suppression score in test [7] is 0.814.
